Growth data for eight molecules are collected here from PubChem BioAssay (NCI).

Some test systems named below: SK-MEL-2 melanoma; SN12C renal; UO-31 renal; TK-10 renal; ACHN renal; CAKI-1 renal; A498 renal; CCRF-CEM leukemia; MOLT-4 leukemia; SR leukemia; RPMI-8226 leukemia; OVCAR-4 ovarian; SK-OV-3 ovarian; IGROV1 ovarian; OVCAR-3 ovarian; HS 578T breast; OVCAR-8 ovarian; NCI/ADR-RES ovarian; OVCAR-5 ovarian.
Experiment in all cases: NCI-60 one-dose screen, 48 h (100 = growth as untreated, 0 = no growth, -100 = all killed)
What all share (settings): 10 µM unless noted

Compounds without any hit were thinned out: in the full panel of roughly 83,000, 20% have a hit.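 For each line, cells grew in 96-well plates with the test compound present at a single concentration for 48 hours.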 Unmarked numbers belong to inactive results. Calls of active or inactive are those of the source. How the source made its calls: active means growth percent below 10; inactive means the rest.

Take `COc1ccc([N+](=O)[O-])c(/C=C/C(=O)c2ccccn2)c1`: the growth is 114% in the experiment with SK-MEL-2 melanoma; 81.2% in the experiment with SN12C renal; 73.3% in the experiment with UO-31 renal; 126% in the experiment with TK-10 renal; 68.9% in the experiment with ACHN renal; 71.7% in the experiment on CAKI-1 renal. The growth in the experiment with A498 renal is 83.3%; with CCRF-CEM leukemia, 49.6%; in the experiment on MOLT-4 leukemia, 13.3%; with SR leukemia, 26.5%; in the experiment with RPMI-8226 leukemia, 52.6%; in the experiment with OVCAR-4 ovarian, 72.2%. Besides, the growth with SK-OV-3 ovarian is 96%; in the experiment on IGROV1 ovarian, 60.8%; in the experiment on OVCAR-3 ovarian, 86.1%; with HS 578T breast, 91.4%.

`COc1cc(NS(C)(=O)=O)ccc1Nc1c2ccc([N+](=O)[O-])cc2nc2c(C)cccc12`: the growth was 25.4% with SK-MEL-2 melanoma; 2.9% (active) in the experiment with SN12C renal; -3.4% (active) in the experiment with UO-31 renal; 5.21% (active) with TK-10 renal; -30.9% (active) in the experiment on ACHN renal; -21.2% (active) in the experiment on CAKI-1 renal. Further, the growth was -23.5% (active) in the experiment with A498 renal; -11.8% (active) with CCRF-CEM leukemia; -8.62% (active) with MOLT-4 leukemia; 15.6% in the experiment on SR leukemia; -19.8% (active) with RPMI-8226 leukemia; 13.7% with OVCAR-8 ovarian. Besides, the growth was 49.1% in the experiment on OVCAR-4 ovarian; 11.2% in the experiment with SK-OV-3 ovarian; -2.46% (active) in the experiment on IGROV1 ovarian; -13% (active) in the experiment on OVCAR-3 ovarian; 58.4% in the experiment on HS 578T breast; 58.6% in the experiment with NCI/ADR-RES ovarian.

For `Cn1c(C(N)=O)cc2c1-c1nc(NC3CCCCC3)ncc1CCC2`, the growth in the experiment with SK-MEL-2 melanoma is 105%; with SN12C renal it was 90.9%; in the experiment with UO-31 renal, 67.2%; with TK-10 renal it was 89.4%; in the experiment with ACHN renal, 85.8%; in the experiment on CAKI-1 renal, 83.3%. Further, the growth in the experiment on A498 renal is 46%; in the experiment with CCRF-CEM leukemia it was 93.9%; in the experiment on MOLT-4 leukemia, 85.1%; in the experiment with SR leukemia it was 92.5%; with OVCAR-8 ovarian it was 88.1%; with OVCAR-5 ovarian it was 64.6%. In addition, the growth with OVCAR-4 ovarian is 93.4%; in the experiment on SK-OV-3 ovarian it was 91.3%; with IGROV1 ovarian it was 113%; in the experiment on OVCAR-3 ovarian, 97.1%; in the experiment with HS 578T breast, 58.5%; with NCI/ADR-RES ovarian, 91.5%.

`COC1=CC(c2ccc[nH]2)=N/C1=C\c1[nH]c(C)c(C(=O)CCC(=O)Oc2ccc3c(c2)CCC2C3CC[C@]3(C)[C@@H](O)CC[C@@H]23)c1C` (stereo partly specified): the growth is 1.42% (active) in the experiment on SK-MEL-2 melanoma; 17.3% with SN12C renal; -61.9% (active) in the experiment with UO-31 renal; 34.4% with TK-10 renal; -55.3% (active) in the experiment on ACHN renal; -39.3% (active) in the experiment on CAKI-1 renal. Also, the growth is -12.7% (active) in the experiment on A498 renal; 0.176% (active) in the experiment with CCRF-CEM leukemia; -9.7% (active) in the experiment on MOLT-4 leukemia; -17.6% (active) in the experiment on SR leukemia; -12.2% (active) in the experiment on RPMI-8226 leukemia; -3.79% (active) in the experiment on OVCAR-8 ovarian. Moreover, the growth in the experiment on OVCAR-4 ovarian is 43.1%; in the experiment with SK-OV-3 ovarian, 51.1%; with IGROV1 ovarian it was 16.8%; in the experiment on HS 578T breast, 20.4%; in the experiment on NCI/ADR-RES ovarian, 8.32% (active).

Turning to `COc1cc(C2C3=C(COC3=O)Nc3c2ccc2c3CCCC2)cc2c1OCO2` (stereo unspecified), the growth is 18.6% in the experiment on SK-MEL-2 melanoma; 28% in the experiment with SN12C renal; 47.7% with UO-31 renal; 65.9% in the experiment with TK-10 renal; 29.2% in the experiment on ACHN renal; 33.2% in the experiment with CAKI-1 renal. The growth was 8.51% (active) in the experiment with A498 renal; 14.6% in the experiment with CCRF-CEM leukemia; 18.3% in the experiment on MOLT-4 leukemia; 7.47% (active) with SR leukemia; 15.9% in the experiment on OVCAR-8 ovarian; 42.8% with OVCAR-5 ovarian. The growth in the experiment on OVCAR-4 ovarian is 38%; in the experiment on SK-OV-3 ovarian, -8.93% (active); in the experiment with IGROV1 ovarian, 44.7%; with OVCAR-3 ovarian it was -53.1% (active); with HS 578T breast it was 81.8%; in the experiment with NCI/ADR-RES ovarian, 3.82% (active).

For the molecule `Cc1ccc(Cn2c(-c3cccs3)nc3ccccc32)cc1`, the growth with SK-MEL-2 melanoma was 101%; in the experiment on SN12C renal it was 98.6%; with UO-31 renal, 59.5%; with TK-10 renal, 89.8%; with ACHN renal it was 86.4%; with CAKI-1 renal it was 86.3%. Moreover, the growth in the experiment on A498 renal is 80.2%; in the experiment on CCRF-CEM leukemia it was 90.3%; in the experiment on MOLT-4 leukemia, 93.2%; in the experiment on RPMI-8226 leukemia, 77.8%; with OVCAR-8 ovarian it was 82.3%; in the experiment on OVCAR-5 ovarian, 98.8%. Besides, the growth was 76.6% in the experiment with OVCAR-4 ovarian; 100% with SK-OV-3 ovarian; 81.8% in the experiment with IGROV1 ovarian; 93.9% in the experiment on OVCAR-3 ovarian; 89.2% in the experiment on HS 578T breast; 85.6% in the experiment with NCI/ADR-RES ovarian.

For the molecule `CCN(Cc1ccc(CN(CC)C(=O)C(Br)Br)cc1)C(=O)C(Br)Br`, the growth in the experiment with SK-MEL-2 melanoma was 76.9%; with SN12C renal, 48.9%; in the experiment on UO-31 renal, 52.2%; in the experiment with TK-10 renal it was 48.1%; in the experiment with ACHN renal, 12.1%; in the experiment on CAKI-1 renal it was 28.3%. Moreover, the growth was 38.3% in the experiment with A498 renal; 24.9% with CCRF-CEM leukemia; 34.2% in the experiment with MOLT-4 leukemia; 14.2% with RPMI-8226 leukemia; 20.4% in the experiment on OVCAR-8 ovarian; 71.1% with OVCAR-5 ovarian. The growth was 32.1% in the experiment on OVCAR-4 ovarian; 79.8% with SK-OV-3 ovarian; 46.4% in the experiment with IGROV1 ovarian; 8.57% (active) with OVCAR-3 ovarian; 38.1% in the experiment on HS 578T breast; 39.7% in the experiment on NCI/ADR-RES ovarian.

Consider `CC(=O)N1Cc2ccccc2C(C)Cc2cc(Cl)ccc21` (stereo unspecified), for which the growth is 105% with SK-MEL-2 melanoma; 104% in the experiment on SN12C renal; 97.8% in the experiment on UO-31 renal; 98.4% in the experiment with TK-10 renal; 109% with ACHN renal; 90% in the experiment with CAKI-1 renal. Moreover, the growth in the experiment with A498 renal is 75.7%; in the experiment with CCRF-CEM leukemia, 110%; in the experiment with MOLT-4 leukemia, 97%; with RPMI-8226 leukemia, 105%; in the experiment with OVCAR-8 ovarian, 109%; in the experiment on OVCAR-5 ovarian, 99.1%. In addition, the growth is 97.9% in the experiment with OVCAR-4 ovarian; 108% in the experiment with SK-OV-3 ovarian; 102% in the experiment on IGROV1 ovarian; 109% in the experiment on OVCAR-3 ovarian; 97.7% with HS 578T breast; 117% in the experiment with NCI/ADR-RES ovarian.
